The values that follow come from article PMC5913336, “True equilibrium measurement of transcription factor-DNA binding affinities using automated polarization microscopy”.

This test concerns the target T1, Fkh (Drosophila melanogaster, UniProt P14734 209-300).
T1 sequence: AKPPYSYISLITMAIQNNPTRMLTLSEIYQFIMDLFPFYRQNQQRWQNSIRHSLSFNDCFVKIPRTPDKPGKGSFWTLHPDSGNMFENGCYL
Kind of test: FP; 33 mM phosphate pH 7.0, 90 mM NaCl, 0.01% Tween 20, 0.1 mM DTT, 0.5% agarose; room temperature. Particulars: tags: N-GST (pGEX-6P-1, kept); dsDNA, one strand shown.
For AGTAAAATATTGA, the binding signal is 4.77 Kd / Kd of best base at the position.

Regarding AGTTCAATATTGA, the binding signal is 2.55 Kd / Kd of best base at the position. With AGTTTAATATTGA, the binding signal is 32.1 Kd / Kd of best base at the position. On the same count and under the same terms, the result for AGTTAAATCTTGA reads 14.3 Kd / Kd of best base at the position; that for AATTAAATATTGA, 2.06 Kd / Kd of best base at the position. On the same count and under the same terms, the result for ATTTAAATATTGA reads 1.06 Kd / Kd of best base at the position.

As for AGTTAAATAATGA, the binding signal is 2.19 Kd / Kd of best base at the position. As to AGTTAAAAATTGA, the binding signal is 18.5 Kd / Kd of best base at the position. Take AGTTAAATATTGT: the binding signal was 1.97 Kd / Kd of best base at the position. The same measure, in the same setting: the result for AGTTAAATATTTA reads 1.68 Kd / Kd of best base at the position.

AGTTAAATATTCA: the binding signal is 2.02 Kd / Kd of best base at the position. Still for that read-out and setting: the result for AGTCAAATATTGA reads 3.44 Kd / Kd of best base at the position; that for AGGTAAATATTGA, 1.27 Kd / Kd of best base at the position; that for ACTTAAATATTGA, 7.14 Kd / Kd of best base at the position. On the same count and under the same terms, the result for AGTTACATATTGA reads 4.6 Kd / Kd of best base at the position.

Regarding AGTTAAATAGTGA, the binding signal is 2.35 Kd / Kd of best base at the position.

AGTTAAATATTGG: the binding signal is 1.17 Kd / Kd of best base at the position. Turning to GGTTAAATATTGA, the binding signal is 6.61 Kd / Kd of best base at the position. Still for that read-out and setting: the result for AGCTAAATATTGA reads 3.26 Kd / Kd of best base at the position; that for AGTGAAATATTGA, 6.68 Kd / Kd of best base at the position; that for AGTTAAATATTGC, 2.76 Kd / Kd of best base at the position.

On to AGTTATATATTGA, for which the binding signal was 18.4 Kd / Kd of best base at the position.

Take AGTTAGATATTGA: the binding signal is 60.9 Kd / Kd of best base at the position. The same measure, in the same setting: the result for AGTTAAATATTAA reads 1.49 Kd / Kd of best base at the position; that for AGTTAAATATAGA, 1.73 Kd / Kd of best base at the position.

Regarding AGTTAACTATTGA, the binding signal was 10.2 Kd / Kd of best base at the position. With AGTTAAATACTGA, the binding signal was 27.4 Kd / Kd of best base at the position. On the same count and under the same terms, the result for AGTTAAAGATTGA reads 14.9 Kd / Kd of best base at the position.

As to AGTTAAATGTTGA, the binding signal is 102 Kd / Kd of best base at the position. Same read-out and setting: the result for CGTTAAATATTGA reads 8.05 Kd / Kd of best base at the position. Same read-out and setting: the result for AGTTAAATTTTGA reads 7.9 Kd / Kd of best base at the position.

As to AGTTAAACATTGA, the binding signal is 29.1 Kd / Kd of best base at the position. Same read-out and setting: the result for AGTTAAATATCGA reads 6.39 Kd / Kd of best base at the position; that for AGTTGAATATTGA, 59.1 Kd / Kd of best base at the position. For the sequence AGTTAATTATTGA, the binding signal is 6.31 Kd / Kd of best base at the position.

For the sequence AGATAAATATTGA, the binding signal is 1.16 Kd / Kd of best base at the position. On to TGTTAAATATTGA, for which the binding signal is 1.33 Kd / Kd of best base at the position. AGTTAAATATGGA: the binding signal is 3.07 Kd / Kd of best base at the position. The same measure, in the same setting: the result for AGTTAAGTATTGA reads 37.9 Kd / Kd of best base at the position. With AGTTAAATATTGA, the Kd is roughly 17 nM.

Broadly, the Kd is a measure of binding affinity in units of concentration. Higher therefore signals weaker binding.
